In the library only some 9.2% were active in any assay of this set; here they are far more common.
NPC1 prom act – NPC1 promoter activation; Potency, µM (doses to about 9.22 µM), for the others: at the highest dose activation, most hits filed as activators; hit rate 2.4% among 320,000; Huh7 NPC1 promoter luciferase reporter, 24 h; also: % of control where 0% means no effect; nearly all actives have a fitted effect of over 60% in size
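Luminescence from an NPC1 promoter-driven luciferase reporter in stably transfected Huh7 cells was measured after 24 h compound treatment at 37 °C, followed by 10 min ambient incubation with luciferase detection reagent.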
ELG1 repair inh – inhibitors of ELG1-dependent DNA repair in HEK293T cells | Potency, µM (titrated, usually from 46.1 µM), for the others: top-dose activity change, negative = inhibition, most hits filed as inhibitors | hit rate 2.3% among 330,000 | HEK293T ELG1-luciferase reporter, luminescence, 16 h; DNA damage induced by 5-fluorouridine | AID 504467; also: % is scaled to controls: 0 for no effect and ±100 for the full control effect; nearly all actives have a fitted effect of over 55% in size
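HEK293T cells expressing luciferase-tagged ELG1 (2,000/well) received 5-Fluorouridine plus compound or DMSO for 16 hr at 37 °C. Luciferase was read by ONE-Glo luminescence after 30 min at room temperature.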
FLuc counter – counter-screen for miR-21 project: firefly luciferase inhibitors or activators. purified FLuc, Km substrates, luminescence inhibition. Potency, µM (top dose mostly 57.5 µM), without a hit: top-dose activity change, negative = inhibition, most hits filed as inhibitors. hit rate 6.9% among 360,000. AID 588342;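 also: plate controls were vehicle for no effect and reference inhibitor for full effect; nearly all actives have a fitted effect of over 55% in size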
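Purified P. pyralis luciferase (10nM final) with 10uM D-luciferin and 10uM ATP (Km levels) in 50mM Tris acetate pH 7.5, 10mM Mg acetate, 0.01% Tween-20, 0.05% BSA; qHTS 6-point titration, ~60 µM downward; luminescence read.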
ELG1 genotoxic – induces genotoxicity in HEK293T cells with luciferase-tagged ELG1; AID 504466; HEK293T ELG1-luciferase reporter, luminescence, 16 h; hit rate 1.3% among 330,000; Potency, µM (top dose mostly 46 µM), for the others: at the top dose activity change, positive = activation, most hits filed as activators; also: % of control where 0% means no effect; nearly all actives have a fitted effect of over 60% in size
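Genotoxicity was scored as increased ELG1-luciferase reporter signal, measured by ONE-Glo luminescence (30 min, room temperature). Compound or vehicle exposure of the HEK293T reporter cells lasted 16 hr at 37°C.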
Rab9 promoter act – activators of Rab9 promoter | hit rate 2.8% among 320,000 | Huh7 Rab9 promoter-luciferase reporter, luminescence, 24 h | Potency, µM (doses to about 9.22 µM), for inactives: top-dose activation, negative = inhibition, usual class: activators | AID 485297; also: % of control where 0% means no effect; nearly all actives have a fitted effect of over 60% in size
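Promoter activation is measured as luciferase luminescence in Huh7 cells stably transfected with a Rab9 promoter–luciferase construct, following 24 h compound exposure at 37 °C and 10 min reagent incubation at ambient temperature.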
SMN2 splice enh – increases expression of the SMN2 splice variant | HEK293 SMN2-luciferase splicing reporter, luminescence, 30-36 h | Potency, µM (titrated, usually from 46.1 µM), for the others: top-dose activity change, positive = activation, hits mostly activators | hit rate 2.8% among 210,000; also: % of control where 0% means no effect; nearly all actives have a fitted effect of over 55% in size
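HEK293 cells carry an SMN2 […]–luciferase reporter in which exon 7 inclusion puts luciferase in frame. Cells were plated 10-12 h before compound addition, then incubated 30-36 h at 37C. ONE-Glo luminescence was read; sodium butyrate at 4.5 mM final served as control.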
ELG1 FLuc counter – luciferase inhibition in cell-free luciferin readout for ELG1 hits. shares compounds with ELG1 repair inh. cell-free firefly luciferase luminescence counter-screen, ViewLux. Potency, µM (series often up to 46.1 µM), for inactives: at the top dose activity change, negative = inhibition, hits mostly inhibitors. hit rate 3% among 350. AID 624247; also: % is scaled to controls: 0 for no effect and ±100 for the full control effect
ELG1 Luc conf – confirmation of human ELG1-dependent DNA repair inhibitors. hit rate 68% among 670. shares compounds with ELG1 repair inh. Potency, µM (doses to about 46.1 µM), for inactives: at the highest dose activity change, negative = inhibition, usual class: inhibitors. HEK293T ELG1-luciferase levels, luminescence; cells co-treated with 5-fluorouridine; also: % is scaled to controls: 0 for no effect and ±100 for the full control effect; nearly all actives have a fitted effect of over 55% in size
ELG1 MMS Luc – inhibits ELG1-dependent repair under MMS stimulation in HEK293T cells. Potency, µM (series often up to 46.1 µM), without a hit: top-dose activity change, negative = inhibition, actives largely listed as inhibitors. HEK293T luciferase-tagged ELG1 level, MMS stimulated. AID 624249. hit rate 53% among 670. shares compounds with ELG1 repair inh; also: % is scaled to controls: 0 for no effect and ±100 for the full control effect; nearly all actives have a fitted effect of over 60% in size
ELG1 5FU viab – confirmation of ELG1 repair inhibitors: viability with 5FU; shares compounds with ELG1 repair inh; cell viability with 5-FU, ELG1-dependent repair; Potency, µM (highest dose often 46.1 µM), for inactives: top-dose activity change, negative = viability loss, usual class: cytotoxic; 670 tested, under 10 active;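 also: ELG1-luc HEK293T cells cotreated with 5-fluorouridine at 10 µM final; viability measured 16 h after compound addition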
ELG1 MMS cell – confirmation of ELG1 repair inhibitors: viability with MMS | shares compounds with ELG1 repair inh | Cell viability with MMS, ELG1-dependent DNA repair | Potency, µM (titrated, usually from 46.1 µM), inactives show at the top dose activity change, negative = viability loss, usual class: cytotoxic | hit rate 33% among 670;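 also: ELG1-luc HEK293T cells co-treated with 10 µM MMS; viability read 16 h after compound addition; % is scaled to controls: 0 for no effect and ±100 for the full control effect; nearly all actives have a fitted effect of over 60% in size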
Cell viab unstim – counter-screen for ELG1 repair inhibitors: unstimulated cell viability; shares compounds with ELG1 repair inh; hit rate 8% among 900; Potency, µM (titrated, usually from 45.9 µM), without a hit: at the highest dose activity change, negative = loss of viability, most hits filed as cytotoxic; AID 624252; cell viability counter-screen, unstimulated, luminescence;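 also: compound exposure lasted 16 hours before reading; % is scaled to controls: 0 for no effect and ±100 for the full control effect; nearly all actives have a fitted effect of over 55% in size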
FLuc enzyme – firefly luciferase inhibition counter-screen; shares compounds with ELG1 repair inh; purified firefly luciferase, luminescence counter-screen; Potency, µM (titrated, usually from 57.5 µM), for the others: at the highest dose activity, negative = inhibition, most hits filed as inhibitors; hit rate 10% among 350; AID 624253; also: % is scaled to controls: 0 for no effect and ±100 for the full control effect
* marks the source's active call; other numbers are inactive results; ? = inconclusive; . = no result given; [ ] = dose if it differs, or a comment. Calls follow the shape of the dose curve; as a rule, active = well fitted curve in the direction sought with a large enough effect; inconclusive = small, poorly fitted or top-dose-only effect, or another doubt; inactive = no such curve, though single readings can be large; an effect the other way counts as inactive or inconclusive. Potency is read from the fitted curve at half-maximal effect.

SMILES | NPC1 prom act | ELG1 repair inh | FLuc counter | ELG1 genotoxic | Rab9 promoter act | SMN2 splice enh | ELG1 FLuc counter | ELG1 Luc conf | ELG1 MMS Luc | ELG1 5FU viab | ELG1 MMS cell | Cell viab unstim | FLuc enzyme
Nc1ncnc(N2CCc3ccccc32)c1[N+](=O)[O-] | 9% | 1.8µM* | -1% | -20% | -27% | 3% | . | 1.6µM* | 7.9µM* | -10% | -3% | -19% | .
O=C(Nc1ccc(Cc2ccc(NC(=O)C3CC3)cc2)cc1)C1CC1 | -5% | 7% | 0% | 8% | -1% | -25% | . | . | . | . | . | . | .
COc1cccc(-c2nc(CS(=O)(=O)CC(=O)Nc3ccccc3Br)c(C)o2)c1 | -5% | -9% | 3% | -8% | -4% | . | . | . | . | . | . | . | .
O=C(CCSc1nc(-c2ccc3c(c2)OCO3)cc(C(F)(F)F)n1)NCc1ccccc1 | 0% | ? | 7% | 7% | -1% | -17% | . | . | . | . | . | . | .
O=C(Nc1cnn(Cc2ccc(F)cc2)c1)c1cnn2c(C(F)F)cc(-c3ccccc3)nc12 | -9% | 2.3µM* | -5% | -7% | -5% | . | ? | 5µM* | 13µM* | ? | ? | ? | -11%
CN1C(=O)c2cccc(NCCCN3C(=O)c4ccccc4C3=O)c2C1=O | 0% | 8% | 0% | 4% | -2% | 8% | . | . | . | . | . | . | .
O=C(Cc1ccc(OCCCc2ccccc2)cc1)NO | . | . | . | . | . | . | . | . | . | . | . | -1% | .
O=C1c2cccc(OCc3ccc(F)cc3)c2CCN1Cc1ccc(F)cc1 | -21% | 4.1µM* | 0% | 0% | -20% | -79% | . | 13µM* | 3.5µM* | -5% | 3.1µM* | ? | .
CN1CCN(c2ncnc3scc(-c4ccccc4Cl)c23)CC1 | 0% | 4.1µM* | 2% | -17% | -1% | . | . | 7.1µM* | 16µM* | -10% | -2% | ? | .
Cc1cc(C)cc(OCC(=O)OCC(=O)c2cc(C)n(C3CC3)c2C)c1 | -1% | 16% | -7% | 1% | 1% | . | . | . | . | . | . | . | .
CCC1=C2CC[C@H]3C(=O)NC(=O)[C@H]3[C@H]2[C@@]2(C)C(=NCC3CC3)OC(=O)N2C1=O | . | . | . | . | . | -8% | . | . | . | . | . | . | .
Cc1ccc(CSc2nnc(-c3ccncc3)n2C)cc1 | -1% | -10% | 0% | ? | 7% | -37% | . | . | . | . | . | . | .
CN1CCc2nc3sc(C(=O)Nc4ccccc4C(F)(F)F)c(N)c3cc2C1 | . | . | -10% | . | . | -24% | . | . | . | . | . | . | .
CCOC(=O)c1c(C)n(C)c2ccc(OC(=O)c3ccc(N4C(=O)CCC4=O)cc3)cc12 | -3% | -23% | 0% | 1% | -3% | -9% | . | . | . | . | . | . | .
CCOc1ccc(NC(=O)CNC(=O)Cc2ccccc2)cc1 | 1% | 9% | 5% | 2% | 2% | . | . | . | . | . | . | . | .
O=C1c2cc(F)ccc2-n2c1nc1ccccc1c2=O | -40% | 0.18µM* | -7% | -8% | -35% | . | 5% | 20µM* | 1.1µM* | -11% | 1.8µM* | ? | -16%
Cc1ccc(C)c(OCc2nc3ccccc3n2C)c1 | . | . | ? | . | . | 8% | . | . | . | . | . | . | .
O=C(Nc1nc(-c2ccc3c(c2)OCCO3)cs1)c1ccc(S(=O)(=O)N2CCCCC2)cc1 | -14% | 4.1µM* | 0% | -13% | -10% | -76% | . | ? | 2.8µM* | 7% | 3.5µM* | -18% | .
O=c1c2ccccc2nc(COc2ccccc2)n1/N=C/c1c[nH]c2ccccc12 | -1% | 2.3µM* | -4% | 0% | 1% | 0% | . | 6.3µM* | -18% | ? | 4% | ? | .
Cc1cc(C)c(S(=O)(=O)Nc2ccc(-c3cn4ccccc4n3)cc2)c(C)c1 | -2% | ? | ? | -5% | 3% | 11% | . | . | . | . | . | . | .
Cc1cc(C(=O)OCC(=O)N2CCCC2)c2ccccc2n1 | 0% | 9% | 2% | 2% | 8% | 23% | . | . | . | . | . | . | .
O=C(NCc1cccnc1)c1ccc(NC(=O)c2ccc(Br)cc2)cc1 | -11% | 2.3µM* | -4% | 17% | -23% | . | . | -10% | 0.025µM* | 5% | 0.025µM* | -1% | .
Cc1ccsc1/C=N/NC(=O)c1nnn(-c2nonc2N)c1CN(C)c1ccccc1 | 0% | -15% | 6% | -5% | -1% | . | . | . | . | . | . | . | .
O=C(NCC(c1ccco1)N1CCc2ccccc2C1)C(=O)Nc1cc(F)ccc1F (stereo not given) | 5% | -12% | 1% | 9% | -2% | . | . | . | . | . | . | . | .
O=C1COc2ccc(C(=O)COC(=O)/C=C/c3cccc(F)c3)cc2N1 | -3% | 1.8µM* | 0% | 1% | -3% | . | . | 5µM* | 17% | 14% | -14% | -12% | .
C/C(Cl)=C\Cn1c(NCCc2ccccc2)nc2c1c(=O)n(C)c(=O)n2C | -25% | 5.2µM* | -6% | -13% | -34% | -64% | -9% | 13µM* | 5µM* | -1% | ? | ? | -1%
O=S(=O)(Nc1ccc2nc(C(F)(F)F)[nH]c2c1)c1ccccc1 | 2% | 10µM* | 4% | -13% | -8% | -45% | . | . | . | . | . | . | .
